The results in this text go back to the supplement of paper PMC6522484.

Several values for one entry are separate records, joined by “and”; a condition that tells them apart may be missing. Identical values can stand only once. ± gives the standard deviation of the averaged measurements.

For this test, the system named is DLD1. The experiment in a line: TCF/Wnt firefly luciferase reporter signal relative to plate median (fraction of plate median); higher = higher Wnt reporter signal. The settings on record: 5 µM; treatment time 24 h; reporter: 7TFP. In short, it runs like this:
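After seeding in 384-well plates, colorectal cancer cell lines carrying stable lentiviral TCF/Wnt firefly luciferase reporters (7TFP or TCF4/Wnt) were left 24 h. Library compounds were then added at a final 5 µM for 24 h. A Tecan F500 reader measured firefly luciferase or CellTiterGlo luminescence on parallel plates, with each well normalised to the plate median by webcellHTS2 (additive, no log transformation), and two independent replicates averaged.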
Regarding `O=C(c1ccc(OCCN2CCCCC2)cc1)c1c(-c2ccc(O)cc2)sc2cc(O)ccc12`, the “TCF/Wnt firefly luciferase reporter signal” value was 0.879 ± 0.0042.
With `OCC(O)C(O)C(O)CO` (stereo not given) the figure was 1.02 and 1.01.
The result for `COc1cc2c(cc1OC)[C@@H]1Cc3ccc(OC)c(OC)c3CN1CC2` reads 1.17 ± 0.18; that for `NCCCCNCCCN`, 1.12 ± 0.16; that for `COc1cc(C)c2c(c1C=O)Oc1c(c(C)c(O)c3c1C(O)OC3=O)OC2=O` (stereo not given), 0.949 ± 0.16.
With `COc1ccc(-c2cc(=O)c3c(O)cc(O)cc3o2)cc1` the figure was 0.912 ± 0.026; with `C[C@]12C=CC(=O)C=C1CC[C@H]1[C@@H]3C[C@@H](O)[C@](O)(C(=O)CO)[C@@]3(C)C[C@H](O)[C@@]12F`, 0.951 ± 0.069; with `COC(=O)Nc1nc2cc([S+]([O-])c3ccccc3)ccc2[nH]1` (stereo not given), 0.983 ± 0.052.
Consider `C=C1CCC2C(CC2(C)C)C(=C)CC/C1=N/O` (stereo not given), for which the “TCF/Wnt firefly luciferase reporter signal” value was found to be 1.095 ± 0.0071.
With `CC(=O)O[C@H]1CC[C@]2(C)[C@H]3CC=C4[C@@H]5CC(C)(C)CC[C@]5(C)CC[C@@]4(C)[C@]3(C)CC[C@H]2C1(C)C` [beta-AMYRIN ACETATE] the figure was 1.145 ± 0.0071.
As for `CN(C(=O)C(Cl)Cl)c1ccc(OC(=O)c2ccco2)cc1`, the “TCF/Wnt firefly luciferase reporter signal” value worked out at 0.833 ± 0.14.
The result for `CC1CC2C3CCC4=CC(=O)C=CC4(C)C3(F)C(O)CC2(C)C1C(=O)CO` (stereo not given) reads 1.05; that for `CC(=O)O[C@H]1CC[C@]2(C)C3=CC(=O)[C@@]4(C)C(C[C@@H]5OC6(OCC(C)CC6Br)[C@@H](C)[C@@H]54)C3CC[C@H]2C1` (stereo partly drawn) [3beta-ACETOXY-23-BROMO-ISOALLOSPIROST-9 (11)-ENE-12-ONE], 1.12 ± 0.099; that for `CO[C@@H]1[C@H](O)[C@@H](C)O[C@@H](OC[C@H]2[C@@H]3O[C@H]3/C=C/C(=O)[C@@](C)(O)C[C@H](C)[C@H](O[C@@H]3O[C@H](C)C[C@H](OC)[C@H]3O)[C@@H](C)/C=C/C(=O)O[C@@H]2C)[C@@H]1OC` [Chalcomycin], 0.869 ± 0.094.
With `CC(C)COCC(CN(Cc1ccccc1)c1ccccc1)N1CCCC1` (stereo not given) the figure was 0.901 ± 0.084; with `COc1cccc2c(C)cc(=O)[nH]c12`, 1.05 ± 0.064.
In the case of `CC1(C)CCC[C@]2(C)[C@@H]3[C@H]1[C@@H](O)[C@@]2(C)C[C@H]3O`, the “TCF/Wnt firefly luciferase reporter signal” value came out at 0.981 ± 0.023.
The result for `O=c1ccc2ccccc2o1` reads 1.09 ± 0.014; that for `CCC[C@H](N[C@@H](C)C(=O)N1[C@H](C(=O)O)C[C@@H]2CCCC[C@@H]21)C(=O)OCC`, 0.982 ± 0.025; that for `O=c1cc(-c2ccccc2)oc2cc(O)cc(O)c12`, 1.03 ± 0.23.
Regarding `NC[C@H]1CC[C@H](C(=O)O)CC1`, the “TCF/Wnt firefly luciferase reporter signal” value stood at 0.927 ± 0.1.
For `CCC1(c2ccccc2)C(=O)NCNC1=O`, the “TCF/Wnt firefly luciferase reporter signal” value turned out to be 0.978 ± 0.1.
The result for `Oc1c(Br)cc(Br)c2cccnc12` reads 1.24 ± 0.014; that for `Cc1cnc(NC(=O)C2=C(O)c3ccccc3S(=O)(=O)N2C)s1`, 1.02 ± 0.031; that for `COC1=CC(=O)c2c(O)c3c(c(O)c2C1=O)OC1(Oc2c(cc4cc(C)oc(=O)c4c2O)C2OC21)C3O` (stereo not given) [Griseorhodin A], 0.925 ± 0.057.
With `N/C(=N\C(=O)c1nc(Cl)c(N)nc1N)NCc1ccccc1` the figure was 1.07 ± 0.16; with `NCc1ccc(S(N)(=O)=O)cc1`, 1.03 ± 0.17; with `O=c1cc(-c2ccccc2)oc2cc(O)c(O)cc12`, 0.801 ± 0.064.
On to `CC(=O)Oc1cccc(O)c1`, for which the “TCF/Wnt firefly luciferase reporter signal” value turned out to be 0.952 ± 0.097.
`CC(C)=CC1C(C(=O)O)C1(C)C` (stereo not given): the “TCF/Wnt firefly luciferase reporter signal” value was 0.897 ± 0.065.
As for `OCCOCCN1CCN(C2=Nc3ccccc3Sc3ccccc32)CC1`, the “TCF/Wnt firefly luciferase reporter signal” value was found to be 1.03 ± 0.028.
On to `Nc1nc(/C(=C/CC(=O)O)C(=O)N[C@@H]2C(=O)N3C(C(=O)O)=CCS[C@H]23)cs1`, for which the “TCF/Wnt firefly luciferase reporter signal” value was 1.13 ± 0.22.
On to `CN1CCCC(n2nc(Cc3ccc(Cl)cc3)c3ccccc3c2=O)CC1` (stereo not given), for which the “TCF/Wnt firefly luciferase reporter signal” value stood at 1.17 ± 0.17.
The result for `O=c1c(O)cccc2cc(O)c(O)c(O)c12` reads 1.04 ± 0.014.
Regarding `Oc1ccc([C@H]2Oc3cc(O)cc(O)c3C[C@H]2O)cc1`, the “TCF/Wnt firefly luciferase reporter signal” value is 1.01 ± 0.12.
Regarding `CCOC(=O)c1ccc(O)cc1`, the “TCF/Wnt firefly luciferase reporter signal” value was 1.01.
Consider `C[C@@H]1C(=O)O[C@H]2C[C@@]34[C@H]5C[C@@H](C(C)(C)C)[C@]36[C@@H](OC(=O)[C@@H]6O)O[C@@]4(C(=O)O5)[C@]21O`, for which the “TCF/Wnt firefly luciferase reporter signal” value was 1.15 ± 0.021.
As for `COc1ccc(-c2coc3cc(OC)cc(OC)c3c2=O)cc1`, the “TCF/Wnt firefly luciferase reporter signal” value is 0.963 ± 0.11.
As to `C[C@H]1C[C@@H]2[C@H]([C@@H](O)C[C@@]3(C)[C@H]2CC[C@]3(O)C(=O)CO)[C@@]2(C)C=CC(=O)C=C12`, the “TCF/Wnt firefly luciferase reporter signal” value was 0.9235 ± 0.005.
For the compound `COC(=O)Nc1nc2cc(C(=O)c3ccccc3)ccc2[nH]1`, the “TCF/Wnt firefly luciferase reporter signal” value was 0.896 ± 0.027.
